Results as given in PubChem BioAssay (NCATS).
Results filed as inconclusive are left out. Activity calls are given as the source filed them. Calls come from the whole dose curve; as a rule, active = well fitted curve in the direction sought with a large enough effect; inconclusive = small, poorly fitted or top-dose-only effect, or another doubt; inactive = no such curve, though single readings can be large; an effect the other way counts as inactive or inconclusive.

Legend:
[1] = qHTS of pediatric cancer cell lines to identify multiple opportunities for drug repurposing: Primary screen for MG 63 (6-TG R) cells (AID 1347105); note: nearly all actives have a fitted effect of over 50% in size; note: potency is the fitted concentration of half-maximal effect
Outline: (§1)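 Cells seeded at 500-1,000 cells/well in growth media, rested 5 hours at 37 degrees C, 5% CO2, then dosed; MIPE compounds at 11-point (from 0.78 nM) and NPC at 8-point (from 0.59 nM) final concentrations. Viability by CellTiter-Glo luminescence after 48 hours.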

[2] = qHTS of pediatric cancer cell lines to identify multiple opportunities for drug repurposing: Primary screen for control Hh wild type fibroblast cells (AID 1347106); note: nearly all actives have a fitted effect of over 55% in size; note: potency is the fitted concentration of half-maximal effect
Outline: (§2)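 Cells (500-1,000/well) in growth media were settled 5 h at 37 degrees C, then given compounds for 48 h. Viability was read as CellTiter-Glo luminescence. Primary runs used MIPE at 11 points (0.78 nM-46 µM) and NPC at 8 points (0.59 nM-46 µM); follow-ups used 11 points.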

[3] = qHTS of pediatric cancer cell lines to identify multiple opportunities for drug repurposing: Primary screen for Rh30 cells (AID 1347107); note: nearly all actives have a fitted effect of over 75% in size; note: potency is the fitted concentration of half-maximal effect
Outline: as §2

[4] = qHTS of pediatric cancer cell lines to identify multiple opportunities for drug repurposing: Primary screen for Rh41 cells (AID 1347108); note: nearly all actives have a fitted effect of over 70% in size; note: potency is the fitted concentration of half-maximal effect
Outline: as §1

[5] = qHTS of pediatric cancer cell lines to identify multiple opportunities for drug repurposing: Confirmatory screen for A673 cells (AID 1347110);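 note: potency is the fitted concentration of half-maximal effect; cells exposed to compound for 48 h before the viability read; nearly all actives have a fitted effect of over 65% in size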
Outline: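 Forty-eight-hour viability assay. Follow-up compounds ran at 11-point dilutions; positive control bortezomib at 2.3 uM final, neutral control DMSO.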

[6] = qHTS of pediatric cancer cell lines to identify multiple opportunities for drug repurposing: Confirmatory screen for BT-12 cells (AID 1347112); note: nearly all actives have a fitted effect of over 55% in size; note: potency is the fitted concentration of half-maximal effect
Outline: as §2

[7] = qHTS of pediatric cancer cell lines to identify multiple opportunities for drug repurposing: Confirmatory screen for LAN-5 cells (AID 1347113); note: nearly all actives have a fitted effect of over 65% in size; note: potency is the fitted concentration of half-maximal effect
Outline: as §2

[8] = qHTS of pediatric cancer cell lines to identify multiple opportunities for drug repurposing: Confirmatory screen for DAOY cells (AID 1347114); note: nearly all actives have a fitted effect of over 65% in size; note: potency is the fitted concentration of half-maximal effect
Outline: (§3)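 Viability measured as metabolically active cells via CellTiter-Glo luminescence following 48 hours of compound exposure, 11-point dilutions in confirmatory testing. 500-1,000 cells/well plated 5 hours before dosing; controls were DMSO and 2.3 µM bortezomib.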

[9] = qHTS of pediatric cancer cell lines to identify multiple opportunities for drug repurposing: Confirmatory screen for SJ-GBM2 cells (AID 1347116); note: potency is the fitted concentration of half-maximal effect; nearly all actives have a fitted effect of over 60% in size
Outline: as §3

[10] = qHTS of pediatric cancer cell lines to identify multiple opportunities for drug repurposing: Confirmatory screen for NB-EBc1 cells (AID 1347115);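 note: cells exposed to compound for 48 h before the viability read; nearly all actives have a fitted effect of over 45% in size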
Outline: as §2

Measured: Potency

CCCCCCCCc1ccc(O)cc1
inactive: [1] | [2] | [3] | [4]

C#CC1(O)CCC2C3CCC4=CC(=O)CCC4(C)C3CCC21C (stereo not drawn)
inactive: [1] | [2] | [3] | [4]

C[C@]12CC[C@H]3[C@@H](CCC4=CC(=O)CC[C@@]43C)[C@H]1CC[C@H]2O
inactive: [1] | [2] | [3] | [4]

CC(Cc1ccc(O)cc1)NCC(O)c1cc(O)cc(O)c1 (stereo not drawn)
inactive: [1] | [2] | [3] | [4]

O=[N+]([O-])c1ccc([As](=O)(O)O)cc1
inactive: [1] | [2] | [3] | [4]

COc1ccc(CC2NCCc3cc(OC)c(OC)cc32)cc1OC (stereo not drawn)
inactive: [1] | [2] | [3] | [4]

CC[C@@H](C(N)=O)N1CCCC1=O
inactive: [1] | [2] | [3] | [4]

C1=C2CCCN[C@H]2[C@@H]2C[C@H]1[C@@H]1CCCCN1C2
inactive: [1] | [2] | [3] | [4]

CCN1CCN(C(=O)Cc2ccc(Nc3ncc(F)c(Nc4ccc(C(=O)Nc5ccccc5Cl)cc4)n3)cc2)CC1
active: [1] 9.35 µM | [3] 23.5 µM | [4] 18.7 µM
inactive: [2]

NC1CC1c1ccccc1 (stereo not drawn)
inactive: [1] | [2] | [3] | [4]

O=C(Oc1ccc([N+](=O)[O-])cc1)N1CCN(Cc2cccc(Oc3ccccc3)c2)CC1
active: [1] 14.8 µM | [2] 3.32 µM
inactive: [3] | [4]

CC(C)(C)[C@]1(O)C[C@@H]2OC(=O)C[C@@]23C(=O)O[C@@H]2OC(=O)[C@H](O)C213 (stereo partly drawn)
inactive: [1] | [2] | [3] | [4]

O=S(=O)(c1ccc(Cl)cc1)c1ccc(Cl)cc1
inactive: [1] | [2] | [3] | [4]

COC(=O)c1cncn1C(C)c1ccccc1 (stereo not drawn)
inactive: [1] | [2] | [3] | [4]

CC1=NN=C(c2ccc(N)cc2)c2cc3c(cc2C1)OCO3
inactive: [1] | [2] | [3] | [4]

O=[N+]([O-])/N=C1\NCCN1Cc1ccc(Cl)nc1
inactive: [1] | [2] | [3] | [4]

CCC1(CCC(C)C)C(=O)NC(=O)NC1=O
inactive: [1] | [2] | [3] | [4]

COCCOCCO
inactive: [1] | [2] | [3] | [4]

Nc1ccc(Cl)cc1N
inactive: [1] | [2] | [3] | [4]

NC1=NC(=O)N2CC12 (stereo not drawn)
inactive: [1] | [2] | [3] | [4]

CCN1C[C@]2(OC(=O)c3ccccc3NC(C)=O)CC[C@H](OC)[C@@]34[C@H]5CC6[C@@H](OC)C[C@](O)(C(C[C@@H]23)[C@@H]14)[C@@]5(O)[C@@H]6OC
inactive: [1] | [2] | [3] | [4]

C[C@]12CC[C@H]3[C@@H](CCC4=CC(=O)CC[C@@]43C)[C@H]1CC[C@H]2OC(=O)CCC1CCCC1
inactive: [1] | [2] | [3] | [4]

O=C(O)CNC(=O)c1c(O)c2ccccc2n(Cc2ccccc2)c1=O
inactive: [1] | [2] | [3] | [4]

C[C@@]12OC(=O)[C@]1([C@@H](O)[C@@H]1C=CCCC1)NC(=O)[C@H]2CCCl
active: [1] 0.0296 µM | [2] 0.0935 µM | [3] 5.9 µM | [4] 0.059 µM | [5] 0.585 µM | [6] 2.93 µM | [7] 0.737 µM | [8] 0.657 µM | [9] 0.737 µM

Nc1ccc(Sc2ccc(N)cc2)cc1
inactive: [1] | [2] | [3] | [4]

CN1[C@H]2CC(O)C[C@H]1[C@H]1O[C@H]12 (stereo partly drawn)
inactive: [2]
active: [1] 14.8 µM | [3] 23.5 µM | [4] 23.5 µM

O=S(=O)(O)C(F)(F)C(F)(F)C(F)(F)C(F)(F)F
inactive: [1] | [2] | [3] | [4]

O=C(O)COc1nc(Cl)c(Cl)cc1Cl
inactive: [1] | [2] | [3] | [4] | [6] | [7] | [8] | [10]
active: [5] 2.18 µM

CC[N+]1(CCOC(=O)C(O)(c2ccccc2)c2ccccc2)CCCCC1
inactive: [1] | [2] | [3] | [4]

CCCCC(CC)COC(=O)c1ccccc1C(=O)OCC(CC)CCCC (stereo not drawn)
inactive: [1] | [2] | [3] | [4]

CCC(=O)O[C@@H]1C=C2CCC3C(CCC4(C)C3CC[C@@H]4OC(=O)CC)C2CC1 (stereo partly drawn)
inactive: [1] | [2] | [3] | [4]

C[C@H]([C@H](O)CCC(C)(C)O)[C@H]1CC[C@@]2(O)C3=CC(=O)[C@@H]4C[C@@H](O)[C@@H](O)C[C@]4(C)[C@@H]3CC[C@]12C
inactive: [1] | [2] | [3] | [4]
